Screening data from PubChem BioAssay.
The list is not random: actives were taken first. Their share in the collection is about 2.3%.
CHRM1 antagonist – blocks human M1 muscarinic receptor. CHO-K1 hM1, Fluo-8 calcium fluorescence, ACh EC80 antagonist. P11229. inhibition, % at 3 µM. 360,000 compounds, 1.3% hits;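 active means percent inhibition above its own plate's cutoff, namely the mean of that plate's compound wells plus 3 SD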;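 further: peak over basal fluorescence ratio during 140 s after agonist addition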
Target sequence (P11229 whole entry, looked up): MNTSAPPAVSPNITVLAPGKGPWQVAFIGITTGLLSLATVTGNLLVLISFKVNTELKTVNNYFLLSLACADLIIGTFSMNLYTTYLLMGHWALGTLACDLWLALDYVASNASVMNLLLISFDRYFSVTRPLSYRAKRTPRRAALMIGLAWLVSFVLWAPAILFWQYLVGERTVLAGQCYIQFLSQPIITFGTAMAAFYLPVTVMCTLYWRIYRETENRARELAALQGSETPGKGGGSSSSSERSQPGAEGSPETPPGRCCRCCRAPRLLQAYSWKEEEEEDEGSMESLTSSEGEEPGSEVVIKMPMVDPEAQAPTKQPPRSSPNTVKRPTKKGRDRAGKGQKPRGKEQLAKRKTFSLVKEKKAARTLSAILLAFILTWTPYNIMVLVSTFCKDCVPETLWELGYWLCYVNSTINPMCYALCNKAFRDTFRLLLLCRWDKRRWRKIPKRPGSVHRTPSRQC
M1 PAM – potentiates human M1 receptor response to acetylcholine; CHO-K1 hM1, Fluo-8 calcium fluorescence, ACh EC20; 0% = ACh EC20, 100% = maximal ACh; activation, % at 3 µM; 360,000 compounds, 0.088% hits; in the data active means activation above about 19%, passing the limit was not always enough
CHO-K1 Ca ag – M1 agonist counterscreen hit in parental CHO-K1 cells; Fluo-8 calcium fluorescence; scaled to maximal ATP response, vehicle zero; 360,000 compounds, 0.48% hits; activation, % at 3 µM; in the data active means activation above about 15%;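 further: untransfected CHO-K1 host cells lacking M1 receptor as counterscreen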
CHO-K1 Ca antag – counter-screen for M1 antagonists: effect in parental CHO-K1 cells; ATP-induced calcium, Fluo-8 fluorescence; inhibition, % at 3 µM; 360,000 compounds, 0.6% hits; AID 602250;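 active means inhibition above a per-plate cutoff, the plate's mean sample inhibition plus 3 SD, cut at about 24% in these data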
CHRM1 agonist – activates human CHRM1 receptor | 360,000 compounds, 0.33% hits | CHO-K1 hM1, Fluo-8 calcium fluorescence, agonist mode; 0% DMSO, 100% acetylcholine EC100 | activation, % at 3 µM | P11229;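 active means activation above the run's mean compound activation plus 3 SD, cut at about 16% in these data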;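 further: peak over basal fluorescence ratio within a 140 s kinetic read after compound addition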
CHO-K1 Ca PAM – counter-screen for M1 PAMs: effect in parental CHO-K1 cells; ATP EC20, Fluo-8 calcium fluorescence; 0% at ATP EC20, 100% at ATP max; activation, % at 3 µM; 360,000 compounds, 0.02% hits;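 active means activation above the run cutoff, the mean activation of all test compounds plus 3 SD, cut at about 40% in these data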;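 further: peak over basal fluorescence ratio in a 140 s read after ATP addition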
Of the large screens only hits and unclear results are named; the others gave an inactive call.

O=C(c1ccc(Cl)s1)N1CCN(C23CC4CC(CC(C4)C2)C3)CC1	none
CC1(C)C[C@H]2C3=CCC4[C@@]5(C)CC[C@H](O[C@@H]6O[C@H](C(=O)O)[C@@H](O)[C@H](O)[C@H]6O)[C@@](C)(CO)C5CC[C@@]4(C)[C@]3(C)C[C@H](O)[C@@]2(CO)[C@@H](O)[C@@H]1O (stereo not given in full)	none
O=C(N/N=C/c1cn(-c2cccs2)nc1-c1ccccc1)c1ccccc1O	CHO-K1 Ca antag 29.5
O=c1c(Cl)c(N2CCNCC2)cnn1C12CC3CC(CC(C3)C1)C2	CHRM1 antagonist 35
CC(Sc1ccc(Cl)cc1)C(=O)Nc1ccc(S(=O)(=O)N2CCOCC2)cc1 (stereo not given)	CHRM1 agonist 22
Cn1c(=O)n(Cc2ccc(F)cc2)c(=O)c2c1nc1n2CCN1Cc1ccco1	none
O=C(CCl)NN=C(c1ccccc1)c1ccccc1	none
O=C(/C=C/c1ccc(Cl)c([N+](=O)[O-])c1)Nc1cccc(NC(=O)c2ccco2)c1	CHRM1 antagonist 34, CHO-K1 Ca antag 28
Cc1coc2c(C)c3oc(=O)c(CCC(=O)N[C@@H](C)C(=O)N[C@@H](Cc4ccccc4)C(=O)O)c(C)c3cc12	none
CC(=O)c1cccc(OCc2cc(C(=O)N3CCSCC3)no2)c1	none
O=S1(=O)CC(N2CCN(CC3CC3)CC2)CN1C1CCCC1 (stereo not given)	CHO-K1 Ca antag 26
CCc1nc2ccc(C(=O)N(CC)CCN(C)C)cn2c1N(C)CCCc1ccccc1	CHRM1 antagonist 51.5
CC1CCCN(S(=O)(=O)c2ccc(C(=O)Nc3nnc(-c4ccccn4)o3)cc2)C1 (stereo not given)	none
Cc1ccc(-c2ccc3c(c2)O[C@H](CN(C)C(=O)Nc2ccc(C(F)(F)F)cc2)[C@H](C)CN([C@H](C)CO)S3(=O)=O)cc1	none
FC(F)(F)c1cnc2c(c1)[nH]c(=S)n2-c1ccc(Cl)cc1	CHO-K1 Ca ag 16
CCCCn1c2ccc(F)cc2c2nnc(SCCN3CCOCC3)nc21	none
Cc1ccc(-c2nc3ncccc3o2)cc1NC(=O)c1cc2ccccc2o1	none
C#CCN(C(=O)C1CCC(=O)N(CCc2cccc(F)c2)C1)C1CCCCC1 (stereo not given)	none
CCOc1c([N+](=O)[O-])cc2c(C)c(C(=O)N3CCN(C)CC3)oc2c1OCC	none
CN(c1ccccc1)S(=O)(=O)c1ccc(NC(=O)c2ccc(F)cc2)cc1	CHO-K1 Ca ag 19.4
Clc1ccc2c(NCc3ccccc3)ccnc2c1	CHO-K1 Ca ag 17
COC(=O)c1cccc(NC(=O)Nc2ccc(Cl)cc2Cl)c1	CHO-K1 Ca antag 28
Cc1cccc(C(C)C)c1NC(=O)c1ccc(CN(c2ccccc2)S(=O)(=O)c2ccccc2)cc1	CHO-K1 Ca antag 26
CC(=O)c1c(N2CCCC2)nc(=S)n(-c2ccccc2)c1C	CHRM1 antagonist 75
O=c1oc2ccccc2c(Nc2cccc3ccccc23)c1[N+](=O)[O-]	CHO-K1 Ca antag 25.7
COc1ccc(C(=O)Nc2cccc(S(=O)(=O)N3CCCC3)c2)cc1S(=O)(=O)N1CCOCC1	CHRM1 antagonist 43
COc1ccc(/C(C)=N/OCC(=O)Nc2nc3ccccc3s2)cc1OC	CHO-K1 Ca ag 19
CC1(c2ccc(OC(F)F)cc2)NC(=O)N(CC(=O)Nc2ccc3c(c2)OCO3)C1=O (stereo not given)	CHO-K1 Ca ag 29, CHRM1 agonist 39
CCN(C(=O)c1cccs1)c1nc(-c2ccc(OC)cc2)cs1	none
O=S1(=O)CC(N2CCN(CCO)CC2)CN1CCc1ccccc1 (stereo not given)	none
COC(=O)[C@@H](NC(=O)NC1CCCCC1C)C(C)C (stereo not given in full)	none
Cc1cc(NC(=O)c2ccc(N(C)S(=O)(=O)c3ccccc3)cc2)no1	CHO-K1 Ca ag 16.9
CN(C)S(=O)(=O)c1ccc2oc(SCC(N)=O)nc2c1	none
Cc1cccnc1NC(=O)Nc1cccc(F)c1	none
O=C(CC1C(=O)NCCN1C(=O)c1ccc([N+](=O)[O-])cc1)Nc1ccc(F)cc1 (stereo not given)	none
C=C[C@H]1CN2CCC1C[C@H]2[C@H](O)c1ccnc2ccc(OC)cc12 (stereo not given in full)	none
CCOC(=O)C1CCCN(C(=O)Cc2ccc(OC)c(OC)c2)CC1 (stereo not given)	CHO-K1 Ca antag 25.6
Cc1cc(C(=O)CSc2nc3ccccc3[nH]2)c(C)n1Cc1ccco1	CHRM1 antagonist 40, CHO-K1 Ca antag 27
O=C(c1cc(COc2cccc(C(F)(F)F)c2)on1)N1CCC(c2ccncc2)CC1	CHRM1 antagonist 38
Cc1cc(N2CCC(C)CC2)c(F)cc1[N+](=O)[O-]	none
Cc1c(OC(C)C(=O)NCc2cccnc2)ccc2c3c(c(=O)oc12)CCCC3 (stereo not given)	CHO-K1 Ca antag 58
COc1ccc(OC(C)C(=O)N2CCc3ccccc3C2)cc1 (stereo not given)	CHO-K1 Ca antag 25.3
COc1ccc(N(CCC#N)S(=O)(=O)c2cccc3nsnc23)cc1	CHRM1 antagonist 25
COc1ccc(-n2ncc3c2CC(C)(C)CC3NC(=O)c2c(C)cc(=O)oc2C)cc1 (stereo not given)	none
Cn1c(C(=O)NCCCN2CCc3ccccc3C2)cc2c(=O)n(C)c3ccccc3c21	CHRM1 antagonist 34
CN(CC(=O)NCc1ccccc1)CC(=O)Nc1ccc(Cl)c(C(F)(F)F)c1	none
O=C(NCC1COc2ccccc2O1)C1CCCN(S(=O)(=O)c2cccc3cccnc23)C1 (stereo not given)	CHO-K1 Ca antag 25
COc1ccccc1NS(=O)(=O)c1cccc(NC(=O)Nc2ccccc2)c1	CHRM1 antagonist 59.2, CHO-K1 Ca ag 18.4, CHO-K1 Ca antag 37.0
Cc1cc(OCCn2ccnc2)cc(C(C)C)c1	CHRM1 antagonist 74
COc1ccccc1N1CCN(Cc2cn[nH]c2-c2ccc(F)cc2)CC1	CHO-K1 Ca ag 19, CHRM1 agonist 44
Cc1ccccc1N1CCN(C2CCCN(C(=O)CCC(=O)N(C)C)C2)CC1 (stereo not given)	none
O=C(NCCO)c1ccc2nc(-c3ccco3)c(-c3ccco3)nc2c1	none
Oc1ccccc1-c1cc(C(F)(F)C(F)F)[nH]n1	none
CCc1nc2c(OCCOc3ccccc3)cccn2c1N(C)C(=O)c1ccc(C)cc1	CHRM1 antagonist 44
CCOC(=O)C1CN(C(=O)OCC)CC1=NNC(N)=O (stereo not given)	none
Cc1ccc(S(=O)(=O)N(C)C[C@@H]2OCCCC[C@@H](C)Oc3ccc(NS(=O)(=O)c4c(C)noc4C)cc3C(=O)N([C@H](C)CO)C[C@@H]2C)cc1	none
CCN1/C(=C/c2ccc3ccccc3[n+]2CC)C=Cc2ccccc21	CHRM1 antagonist 48, CHO-K1 Ca antag 32
O=[N+]([O-])c1cc(S(=O)(=O)NCCN2CCOCC2)ccc1Sc1nnnn1-c1ccccc1	CHRM1 antagonist 62
OCCC1CN(Cc2nc(-c3ccccc3)cs2)CCN1CCc1ccccc1 (stereo not given)	CHO-K1 Ca ag 16
NC(=O)c1oc2ccccc2c1NC(=O)c1ccc(F)cc1	CHRM1 antagonist 62, CHO-K1 Ca antag 27
Cc1cccc(NC(=O)c2cc3ccccc3oc2=O)c1	none
